From PubChem
KLK7 zymogen act: proKLK7 (human) activation, primary screen; 0.9% of 370,000 active; AID 652039; P49862; purified proKLK7, EDANS-DABCYL substrate fluorescence; 100% is mature enzyme control, 0% vehicle; activation, % at 7 µM;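 active = activation above the mean of all tested compounds plus 3 SD, computed per campaign excluding outliers beyond control limits, cut at about 13% in these data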
NPR2 activator: GC-B (human) receptor activation. HEK293-GC-B cells, CNP EC30, cGMP TR-FRET; 0% at EC30 CNP, 100% saturating CNP. activation, % at 10 µM. 0.11% of 370,000 active. AID 1920062;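 active = activation at 10 µM reaching about 35% in either raw or pattern-adjusted values, limit read from the data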
NPR1 activator: GC-A (human) enzyme activation; 0.14% of 370,000 active; activation, % at 10 µM; AID 1671463; HEK293 GC-A cells, cGMP TR-FRET, EC30 ANP; 0% at EC30 ANP, 100% saturating ANP; P16066; in the data active = activation above about 40%
HIF act: HIF pathway transcriptional activation. U2OS HRE-luciferase reporter, luminescence; normalized: DMSO 0%, desferrioxamine 100%. activation, % at 7.5 µM (by protocol). 0.32% of 300,000 active;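 active = mean activation of at least 10% of the iron chelator positive control signal, with at least half of replicates also reaching 10%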
KLK7 act conf: confirmation of human kallikrein-7 zymogen activators | AID 686949 | purified proKLK7, EDANS-DABCYL substrate fluorescence; scaled: vehicle 0, mature enzyme 100 | shares compounds with KLK7 zymogen act | 68% of 3,200 active | activation, % at 7 µM;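 active = activation, as change over the incubation, above the mean of all tested compounds plus 3 SD, cut at about 13% in these data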
EDANS interfere: optically interferes with EDANS-DABCYL signal, flagging KLK7 hits | shares compounds with KLK7 zymogen act | 80% of 3,200 active | activation, % at 7 µM | EDANS-DABCYL substrate fluorescence interference, no enzyme, 4 h; solvent 0%, active enzyme control 100% | AID 686952;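 active = activation above the all-compound mean plus 3 SD, ignoring values outside control-based bounds, cut at about 4.8% in these data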;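 also: value is the 4 h activation minus the activation read at time zero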
Numbers without * were called inactive. Hits are enriched below; roughly 1.3% of the tested compounds scored in any of these assays.

For Cc1ccc(C)n1-c1nccc(-c2cccs2)n1 the results were KLK7 zymogen act 52*, NPR2 activator -2, NPR1 activator 0, HIF act 0, KLK7 act conf 111* and EDANS interfere 136*.
Screening COc1ccc(-c2cc3ncnc(Cl)c3s2)cc1 returned KLK7 zymogen act 27*, NPR2 activator -1, NPR1 activator -5, HIF act 1, KLK7 act conf 4 and EDANS interfere 3.
Screening Cc1n[nH]c(=S)c2nn(-c3ccccc3)c(C)c12 returned HIF act 0.
For CCN(CC)Cc1c(O)c(Cl)cc2c3c(c(=O)oc12)CCCC3 the results were KLK7 zymogen act 49*, NPR2 activator -2, NPR1 activator 4, HIF act 0, KLK7 act conf 66* and EDANS interfere 75*.
Screening CCOC(=O)C1CCN(C(=O)Nc2ccc3nccnc3c2)CC1 returned KLK7 zymogen act 14*, NPR2 activator -10, NPR1 activator -2, HIF act 1, KLK7 act conf 71* and EDANS interfere 71*.
CC(C)N(Cc1c(O)ccc2c(=O)c(-c3ccc(Cl)cc3)coc12)C(C)C was read as KLK7 zymogen act -2, NPR2 activator -12, NPR1 activator 4 and HIF act 0.
For CCOc1ccc(/C=C/C(=O)N(C)CC(=O)Nc2cccc(F)c2)cc1OCC the results were KLK7 zymogen act 106*, NPR2 activator 0, NPR1 activator -2, HIF act 1, KLK7 act conf -10 and EDANS interfere -10.
For O=C(/C=C/c1ccc(F)cc1)Nc1ccc2[nH]c(=O)[nH]c2c1 the results were KLK7 zymogen act 35*, NPR2 activator -11, NPR1 activator -2, HIF act 1, KLK7 act conf 101* and EDANS interfere 93*.
N=c1c(C(=O)NC2CCCC2)cc2c(=O)n3ccccc3nc2n1C1CCCC1 was read as KLK7 zymogen act 50*, NPR2 activator -4, NPR1 activator 7, HIF act 0, KLK7 act conf -32 and EDANS interfere -32.
`COc1ccc(-c2ccc(C3C(C#N)=C(N)Oc4n[nH]c(C)c43)o2)cc1` (stereo not given) gave KLK7 zymogen act 14*, NPR2 activator 5, NPR1 activator 15, HIF act 1, KLK7 act conf 9 and EDANS interfere 9.0*.
`Cc1nc(-c2coc3c(CN(C)C)c(O)ccc3c2=O)cs1` gave KLK7 zymogen act 19*, NPR2 activator 2, NPR1 activator 5, HIF act 0, KLK7 act conf 42* and EDANS interfere 42*.
For Cc1ccc2oc(=O)cc(CN3CC(C)OC(C)C3)c2c1 (stereo not given) the results were KLK7 zymogen act 1, NPR2 activator -6, NPR1 activator 1 and HIF act 0.
For Nc1cnnc(N/N=C\c2ccccc2)c1Cl the results were KLK7 zymogen act 13*, NPR2 activator 2, NPR1 activator 1, HIF act 2, KLK7 act conf 2 and EDANS interfere 3.
For COC(=O)c1ccc(Cn2ccc3ccc(-c4ccc5ccn(C(=O)c6ccc(C)cc6)c5c4)cc32)cc1 the results were KLK7 zymogen act -1, NPR2 activator -3 and NPR1 activator 1.
Screening Cc1cc(NC(=O)Nc2cccc(F)c2)n(-c2ccccc2)n1 returned KLK7 zymogen act 0, NPR2 activator -8 and NPR1 activator -1.
Screening CS(=O)(=O)NN1C(=O)c2ccccc2NC1c1c[nH]c2ccccc12 (stereo not given) returned KLK7 zymogen act 14*, NPR2 activator -11, NPR1 activator -4, HIF act 0, KLK7 act conf 1 and EDANS interfere 2.
For COC(=O)CSc1nc(C)cc(C(F)(F)F)c1C#N the results were KLK7 zymogen act 4, NPR2 activator -5, NPR1 activator 3 and HIF act 0.
For c1ccc(OC2CCN(c3ncnc4sccc34)CC2)cc1 the results were NPR2 activator -7 and NPR1 activator 1.
Screening O=C(NC1CCCCC1)c1cc2ccccc2cc1O returned KLK7 zymogen act -9, NPR2 activator 1, NPR1 activator 2 and HIF act 1.
For C#CCN1CC(N(C)CCOC(=O)CSc2ccccc2)CS1(=O)=O (stereo not given) the results were KLK7 zymogen act 0, NPR2 activator 2 and NPR1 activator 2.
COc1ccccc1-n1c(N)c(C(=O)NCC2CCCO2)c2nc3ccccc3nc21 (stereo not given) was read as KLK7 zymogen act 14*, NPR2 activator 10, NPR1 activator 18, HIF act -31, KLK7 act conf -168 and EDANS interfere -174.
`C=CCN1C(=O)[C@H](CC(=O)N2CCCCC2)[C@@]2(C(=O)OCC)CCCC=C12` gave KLK7 zymogen act 1, NPR2 activator 2 and NPR1 activator 3.
For CC1CCN(c2ccc(C(=O)O)cc2NS(=O)(=O)c2ccc(Cl)s2)CC1 the results were KLK7 zymogen act 0, NPR2 activator -6 and NPR1 activator 2.
CCC(C)(C)n1nnnc1CN(Cc1cc2cc(OC)c(OC)cc2[nH]c1=O)C1CCCC1 was read as KLK7 zymogen act 16*, NPR2 activator -10, NPR1 activator 0, HIF act 0, KLK7 act conf -12 and EDANS interfere -8.
For CCN(CC)C(=O)[C@H]1C[C@H](CC(=O)NCC23CC4CC(CC(C4)C2)C3)C(=O)N2CCc3c([nH]c4cc(-c5ccco5)ccc34)[C@]12C the results were KLK7 zymogen act -7, NPR2 activator -1 and NPR1 activator -5.
`COc1ccc2c(c1)CNC2CS(=O)(=O)NC1CCCC1` (stereo not given) gave KLK7 zymogen act 0, NPR2 activator 0 and NPR1 activator 2.
